Experimental data published in PubChem BioAssay AID1304 (The Scripps Research Institute Molecular Screening Center, 2008).
Screen size: about 220,000 compounds; about 800 (0.36%) were called active. This excerpt belongs to a sample that is enriched for actives. Values without a mark were called inactive. Cut-off read from the data, not from the text of the source: active = activation above about 33% (passing the limit was not always enough); inactive = the rest.

Target: Neuropeptide Y receptor type 1 (Homo sapiens) (UniProt P25929)
Sequence (P25929 whole entry, looked up): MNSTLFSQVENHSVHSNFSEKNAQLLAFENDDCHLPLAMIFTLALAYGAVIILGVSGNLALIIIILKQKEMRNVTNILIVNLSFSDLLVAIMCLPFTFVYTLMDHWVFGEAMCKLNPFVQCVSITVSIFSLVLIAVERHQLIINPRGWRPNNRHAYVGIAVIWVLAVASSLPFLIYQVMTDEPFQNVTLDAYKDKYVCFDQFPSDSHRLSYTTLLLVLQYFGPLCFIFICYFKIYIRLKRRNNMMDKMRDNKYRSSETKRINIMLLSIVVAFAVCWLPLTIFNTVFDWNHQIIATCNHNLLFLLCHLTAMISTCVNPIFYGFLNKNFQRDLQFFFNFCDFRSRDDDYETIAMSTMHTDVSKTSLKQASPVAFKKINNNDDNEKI
Experiment: NPY-Y1 receptor potentiators or agonists, primary screen, cell-based (AID 1304);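 note: cells stimulated with NPY at EC10 then isoproterenol at EC100; 0% = low agonist plus stimulus and 100% = saturating agonist plus stimulus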
Conditions: NPY-Y1 expressing cells, potentiator/agonist activation; at 3.6 µM; active compounds read high

| Compound | activation |
| --- | --- |
| CSc1nc2ccc(C)cc2c(=O)n1-c1cccnc1 | 1.29% |
| CNC(=O)Nc1ccc(C(O)(C(=O)OC)C(F)(F)F)cc1 (stereo not given) | -6.66% |
| CCC1(C)CC(CCNCc2ccc(N(C)C)cc2)(c2ccc(F)cc2)CCO1 (stereo not given) | 16.3% |
| Cc1cccc(NC(=O)OC2CN3CCC2CC3)c1 (stereo not given) | 11.8% |
| CSC1=NP(=S)(SC)N(C)c2nc3n(c21)CCC3 (stereo not given) | 42.8% (active) |
| CCN1CC2C3CCC(C)(O3)C2C1 (stereo not given) | 11.9% |
| C/C=C/CC1(CC)C(=O)NC(=S)NC1=O | 11.2% |
| Fc1ccc(C2N3CCCN23)cc1 (stereo not given) | -11.3% |
| O=c1[nH]c(=O)n(Cc2ccccc2)c(O)c1/C=N/Nc1c(F)c(F)c(F)c(F)c1F | -7.15% |
| Cc1nn(Cc2ccccc2Cl)c(Cl)c1C(=O)OC(C(=O)NC(N)=O)C(C)C (stereo not given) | 49.5% (active) |
| CC(=O)Cc1ccc(OC(C)C)cc1 | 8.4% |
| Cn1c(O)c(C(=Nc2ccc(F)cc2)c2ccccc2)c(=O)n(C)c1=O | -6.6% |
| CCOc1cccc(=NC2CCCCC2)c2c(C)[nH]c(C)c12 | 11.4% |
| CCOP(=O)(OCC)C(NC(=O)c1ccc(OC)cc1)C(Cl)(Cl)Cl (stereo not given) | 4.01% |
| CC1(C)Cc2c(C#N)c(N3CCNCC3)nc(-c3ccco3)c2CS1 | 59.2% (active) |
